{"source": "PubChem BioAssay (NCATS)", "note": "“And” between values parts separate entries of the source, which are not always exact repeats. Equal entries are not always repeated. Inconclusive results are not listed. Entries that show only a call come without a potency. More than one record can exist for a structure, and the calls need not agree. The source made the active and inactive calls. The call rests on the fitted dose curve; in most records, active means well fitted curve in the direction sought with a large enough effect; inconclusive means small, poorly fitted or top-dose-only effect, or another doubt; inactive means no such curve, though single readings can be large; an effect the other way counts as inactive or inconclusive.", "data": [{"biological_target": "Metallo-beta-lactamase type 2 (Klebsiella pneumoniae) (UniProt C7C422)", "sequence (C7C422 whole entry, looked up)": "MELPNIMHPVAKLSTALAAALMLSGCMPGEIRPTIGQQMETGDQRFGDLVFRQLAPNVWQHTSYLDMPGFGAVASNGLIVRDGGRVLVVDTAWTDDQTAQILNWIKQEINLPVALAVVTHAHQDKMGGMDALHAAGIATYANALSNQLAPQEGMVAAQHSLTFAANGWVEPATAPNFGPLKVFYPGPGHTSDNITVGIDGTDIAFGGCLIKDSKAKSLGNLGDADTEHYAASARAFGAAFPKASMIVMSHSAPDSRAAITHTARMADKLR", "assay": "qHTS to identify inhibitors of the New Delhi Metallo-beta-lactamase (NDM): assay validation screen against the NCATS LOPAC Collection (AID 1794843);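 further: nitrocefin turnover by NDM-1 measured as 485 nm absorbance at plateau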", "conditions": "NDM-1 enzyme, nitrocefin hydrolysis, absorbance 485 nm; series mostly up to 38.4 µM", "how_it_was_run": "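Nitrocefin hydrolysis (50 uM substrate stock) by NDM-1, 2 nM final, was followed by 485 nm absorbance after compound preincubation; buffer was 50 mM HEPES pH 7.0, 1 uM ZnSO4, 0.01% Tween20.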", "values": [{"smiles": "c1cnc2cc3c(cc2n1)C1CNCC3C1", "outcome": "inactive"}, {"smiles": "Cc1cccc(C#Cc2ccccc2)n1", "outcome": "inactive"}, {"smiles": "CN(C)CCCC1(c2ccc(F)cc2)OCc2cc(C#N)ccc21", "note": "(stereo unspecified)", "outcome": "inactive"}, {"smiles": "O=Nc1c(-c2c(O)[nH]c3cc(Br)ccc23)[nH]c2ccccc12", "outcome": "inactive"}, {"smiles": "NC(=NCc1ccccc1)NC(=O)c1nc(Cl)c(N)nc1N", "outcome": "inactive"}, {"smiles": "Clc1ccc2c(N3CCN(CCCN4CCN(c5ccnc6cc(Cl)ccc56)CC4)CC3)ccnc2c1", "outcome": "inactive"}, {"smiles": "C[C@@H](c1ncncc1F)[C@](O)(Cn1cncn1)c1ccc(F)cc1F", "outcome": "inactive"}, {"smiles": "O=C(c1ccccc1)c1ccc2n1CCC2C(=O)O", "note": "(stereo unspecified)", "outcome": "inactive"}, {"smiles": "Nc1nc(N)c(N=O)c(OCC2CCCCC2)n1", "outcome": "inactive"}]}, {"biological_target": "Glutathione peroxidase 1 (Homo sapiens) (UniProt P07203)", "sequence (P07203 whole entry, looked up)": "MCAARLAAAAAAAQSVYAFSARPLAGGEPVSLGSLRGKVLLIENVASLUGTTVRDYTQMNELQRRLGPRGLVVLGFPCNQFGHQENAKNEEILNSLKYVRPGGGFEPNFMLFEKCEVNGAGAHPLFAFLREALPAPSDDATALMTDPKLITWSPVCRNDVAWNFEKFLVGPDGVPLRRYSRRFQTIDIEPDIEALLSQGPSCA", "assay": "Primary qHTS Assay for Inhibitors of Recombinant Selenoprotein Glutathione Peroxidase 1 (GPX1) (AID 1845191); further: nearly all actives have a fitted effect of over 65% in size; further: potency means the concentration at half of the fitted maximal effect", "conditions": "recombinant GPX1, GR-coupled NADPH fluorescence, 15 min; series mostly up to 48.8 µM", "how_it_was_run": "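Recombinant GPX1 (10 nM final) was preincubated with compound for 30 min at room temperature, then reacted with 1 mM GSH, 0.5 mM CHP, 0.5 mM NADPH and 100 nM glutathione reductase; NADPH fluorescence (340/450 nm) was read at 0 and 15 min.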", "values": [{"smiles": "O=c1c(O)c(-c2ccc(O)cc2O)oc2cc(O)cc(O)c12", "Potency": "inactive"}, {"smiles": "Nc1nc(OCc2ccccc2)c2[nH]cnc2n1", "Potency": "inactive"}, {"smiles": "CCCS(=O)c1ccc2nc(NC(=O)OC)[nH]c2c1", "note": "(stereo unspecified)", "Potency": "inactive"}, {"smiles": "O=C(CCc1ccc(O)cc1)c1c(O)cc(O)cc1O", "Potency": "inactive"}, {"smiles": "CC1(C)C(=O)N(CCN2CCC(C(=O)c3ccc(F)cc3)CC2)c2ccccc21", "Potency": "inactive"}, {"smiles": "O=C(O)c1cccnc1Nc1cccc(C(F)(F)F)c1", "Potency": "inactive"}, {"smiles": "O=C1c2c(O)cc(O)cc2OC(c2ccc(O)c(O)c2)C1O", "note": "(stereo unspecified)", "Potency": "inactive"}, {"smiles": "O=C1c2ccccc2-c2n[nH]c3cccc1c23", "Potency": "inactive"}, {"smiles": "COc1ccccc1N1CCN(CCN(C(=O)C2CCCCC2)c2ccccn2)CC1", "Potency": "inactive"}, {"smiles": "Oc1ccc(-c2nc(-c3ccc(F)cc3)c(-c3ccncc3)[nH]2)cc1", "Potency": "inactive"}, {"smiles": "NCCCCNCCCN", "Potency": "inactive"}, {"smiles": "COC1=C(OC)C(=O)C(CCCCCCCCCCO)=C(C)C1=O", "Potency": "inactive and 7.28 µM (active)"}]}]}
